Results from PubChem BioAssay (NCI).
Compounds without any hit were thinned out: in the full panel of roughly 79,000, 15% have a hit. Calls of active or inactive are those of the source. Rule as the data show it: active = growth inhibition above about 70%; inactive = the rest.

Columns and labels:
[1] = NCI Yeast Anticancer Drug Screen. Data for the mec2-1 strain (AID 157); settings: S. cerevisiae mec2-1 strain, active compounds read high
In short: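 Yeast mec2-1 mutant treated with compound. Readout: growth inhibition vs vehicle controls.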

[2] = NCI Yeast Anticancer Drug Screen. Data for the rad14 strain (AID 159);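 also: 0% = growth of vehicle-treated control cultures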; settings: S. cerevisiae rad14 strain growth inhibition, active compounds read high
In short: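 DNA repair-defective yeast, compound-exposed; % growth inhibition derived by comparison with vehicle-treated controls.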

[3] = NCI Yeast Anticancer Drug Screen. Data for the sgs1 mgt1 strain (AID 161);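 also: 0% = growth of cultures given vehicle only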; settings: S. cerevisiae sgs1 mgt1 strain, active compounds read high
In short: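 Inhibition of yeast growth, normalised to vehicle-treated controls, is reported for a strain bearing genetic alterations in DNA damage repair.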

[4] = NCI Yeast Anticancer Drug Screen. Data for the cln2 rad14 strain (AID 165);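 also: 0% = growth equal to vehicle treated cultures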; settings: S. cerevisiae cln2 rad14 strain, active compounds read high
In short: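 cln2 rad14 yeast strain; compound exposure; growth inhibition read vs vehicle controls.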

[5] = NCI Yeast Anticancer Drug Screen. Data for the bub3 strain (AID 167); settings: S. cerevisiae bub3 mutant strain, active compounds read high
In short: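 In this screen, a yeast mutant lacking normal mitotic checkpoint function is challenged with compound. Relative growth versus vehicle gives the inhibition value.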

[6] = NCI Yeast Anticancer Drug Screen. Data for the wt2 strain (AID 169);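 also: 0% = growth of vehicle-treated yeast cultures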; settings: S. cerevisiae wt2 strain growth inhibition, active compounds read high
In short: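 Read-out: growth inhibition versus vehicle-treated control cultures after compound exposure of the yeast strain.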

[7] = NCI Yeast Anticancer Drug Screen. Data for the mlh1 strain (AID 171);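 also: 0% = growth of vehicle-treated control cultures of the same strain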; settings: S. cerevisiae mlh1 strain growth inhibition, active compounds read high
In short: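 Read-out: growth inhibition versus vehicle controls. Strain: engineered yeast with a defined DNA repair or cell cycle defect, compound-treated.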

[8] = NCI Yeast Anticancer Drug Screen. Data for the sgs1 strain (AID 173);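 also: 0% = growth of vehicle-only control cultures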; settings: S. cerevisiae sgs1 mutant, active compounds read high
In short: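 Read-out: yeast growth inhibition relative to vehicle controls, following compound exposure of a strain with a defined DNA repair/cell cycle alteration.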

[9] = NCI Yeast Anticancer Drug Screen. Data for the mlh1 rad18 strain (AID 175); settings: S. cerevisiae mlh1 rad18 strain growth inhibition, active compounds read high
In short: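 Yeast w/ defined DNA-repair lesions; compound exposure; growth vs vehicle controls → % inhibition.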

[10] = NCI Yeast Anticancer Drug Screen. Data for the rad18 strain (AID 177); settings: S. cerevisiae rad18 mutant growth inhibition, active compounds read high
In short: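 Readout: growth inhibition vs vehicle controls. Cells: genetically altered yeast strain, DNA repair defect.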

[11] = NCI Yeast Anticancer Drug Screen. Data for the rad52 strain (AID 147);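 also: 0% = growth of vehicle-treated control cultures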; settings: S. cerevisiae rad52 mutant growth inhibition, active compounds read high
In short: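 Read-out: growth inhibition versus vehicle-treated controls. Cells were a DNA repair-deficient yeast strain treated with compounds.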

[12] = NCI Yeast Anticancer Drug Screen. Data for the wt1 strain (AID 149);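 also: 0% = growth of vehicle-treated wt1 cultures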; settings: S. cerevisiae wt1 strain (SPY 50644) growth inhibition, active compounds read high
In short: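 wt1 strain grown with compound or vehicle; inhibition taken from the growth difference.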

[13] = NCI Yeast Anticancer Drug Screen. Data for the rad50EPP+ strain (AID 151);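 also: 0% = growth of vehicle-treated control cultures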; settings: S. cerevisiae rad50 mutant strain, active compounds read high
In short: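 Growth inhibition read against vehicle controls in rad50EPP+ yeast, a strain altered in DNA damage repair, after compound exposure.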

[14] = NCI Yeast Anticancer Drug Screen. Data for the mgt1 strain (AID 153); settings: S. cerevisiae mgt1 mutant growth inhibition, active compounds read high
In short: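 mgt1 yeast grown with test compound; read-out is growth inhibition versus vehicle-treated cultures.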

[15] = NCI Yeast Anticancer Drug Screen. Data for the rad50 strain (AID 155);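 also: 0% = growth of vehicle-only cultures of the same strain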; settings: S. cerevisiae rad50 strain growth inhibition, active compounds read high
In short: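 DNA repair mutant yeast, compound exposure, growth read-out; inhibition is taken relative to vehicle.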

[16] = NCI Yeast Anticancer Drug Screen. Data for the CLN2oe strain (AID 163);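 also: 0% = growth of vehicle-only control cultures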; settings: S. cerevisiae CLN2oe strain, active compounds read high
In short: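 Read-out: yeast growth inhibition, expressed relative to vehicle-only controls. The strain bears an engineered cell-cycle alteration.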

[17] = at 5.0 µM (retest, dose inferred, filed as 0.5)
[18] = at 50.0 µM (retest, dose inferred, filed as 5.0)

Measured: growth inhibition

COC(=O)C(=O)c1c(-c2ccc(Cl)c(Cl)c2)[nH]c2[nH]n(-c3ccccc3)c(=O)c2c1=O
active: [1]; at 50.0 µM 82.8% | [3]; [18] 83% | [4]; [18] 81% | [4]; at 50.0 µM 87.5% | [5]; [18] 84% | [5]; at 50.0 µM 82.5% | [9]; [18] 80% | [9]; at 50.0 µM 94.5% | [10]; at 100.0 µM 77%
inactive: [1]; [17] -7% | [1]; at 11.0 µM 40% | [1]; at 33.0 µM 57% | [1]; [18] 9% | [1]; at 100.0 µM 63% | [2]; at 1.2 µM -1% | [2]; at 3.7 µM -1% | [2]; at 11.0 µM 46% | [2]; at 33.0 µM 62% | [2]; at 100.0 µM 61% | [3]; [17] -3% | [3]; at 50.0 µM 43% | [4]; [17] -11% | [5]; at 1.2 µM -3% | [5]; at 3.7 µM -2% | [5]; [17] -38% | [5]; at 11.0 µM 51% | [5]; at 33.0 µM 54% | [5]; at 100.0 µM 55% | [6]; at 1.2 µM 0% | [6]; at 3.7 µM 5% | [6]; at 11.0 µM 44% | [6]; at 33.0 µM 57% | [6]; at 100.0 µM 56% | [7]; at 1.2 µM -2% | [7]; at 3.7 µM -3% | [7]; at 11.0 µM 36% | [7]; at 33.0 µM 57% | [7]; at 100.0 µM 57% | [8]; at 1.2 µM -1% | [8]; at 3.7 µM -1% | [8]; at 11.0 µM 60% | [8]; at 33.0 µM 61% | [8]; at 100.0 µM 65% | [9]; [17] -7% | [10]; at 1.2 µM -3% | [10]; at 3.7 µM -2% | [10]; at 11.0 µM 3% | [10]; at 33.0 µM 49%

CC(C)CCC[C@@H](C)[C@H]1CC[C@H]2[C@@H]3CC[C@H]4C[C@H](N)CC[C@]4(C)[C@H]3CC[C@]12C
inactive: [11]; at 1.2 µM -2% | [11]; at 3.7 µM 2% | [11]; at 11.0 µM -3% | [11]; at 33.0 µM -7% | [11]; at 100.0 µM -6% | [12]; at 1.2 µM -1% | [12]; at 3.7 µM 0% | [12]; at 11.0 µM -3% | [12]; at 33.0 µM -2% | [12]; at 100.0 µM 1% | [13]; at 1.2 µM 0% | [13]; at 3.7 µM 2% | [13]; at 11.0 µM 7% | [13]; at 33.0 µM 7% | [13]; at 100.0 µM 7% | [14]; at 1.2 µM -3% | [14]; at 3.7 µM -2% | [14]; at 11.0 µM -2% | [14]; at 33.0 µM -2% | [14]; at 100.0 µM 2% | [15]; at 1.2 µM 1% | [15]; at 3.7 µM 4% | [15]; [17] -19% | [15]; at 11.0 µM 4% | [15]; at 33.0 µM -2% | [15]; [18] 49% | [15]; at 50.0 µM 27.1% | [15]; at 100.0 µM -2% | [1]; at 1.2 µM 0% | [1]; at 3.7 µM -1% | [1]; [17] -9% | [1]; at 11.0 µM -2% | [1]; at 33.0 µM -2% | [1]; [18] -12% | [1]; at 50.0 µM 46.2% | [1]; at 100.0 µM -3% | [2]; at 1.2 µM -1% | [2]; at 3.7 µM 1% | [2]; at 11.0 µM -1% | [2]; at 33.0 µM -4% | [2]; at 100.0 µM -1% | [3]; [17] -9% | [3]; [18] 53% | [3]; at 50.0 µM -1.6% | [16]; at 1.2 µM -7% | [16]; at 3.7 µM -5% | [16]; at 11.0 µM -4% | [16]; at 33.0 µM -16% | [16]; at 100.0 µM -7% | [4]; [17] -10% | [4]; [18] -3% | [4]; at 50.0 µM 19.2% | [6]; at 1.2 µM 8% | [6]; at 3.7 µM -8% | [6]; at 11.0 µM 6% | [6]; at 33.0 µM -4% | [6]; at 100.0 µM 5% | [7]; at 1.2 µM -2% | [7]; at 3.7 µM -2% | [7]; at 11.0 µM -4% | [7]; at 33.0 µM -7% | [7]; at 100.0 µM -3% | [8]; at 1.2 µM -3% | [8]; at 3.7 µM -22% | [8]; at 11.0 µM 6% | [8]; at 33.0 µM 6% | [8]; at 100.0 µM 13% | [9]; [17] 2% | [9]; [18] 55% | [9]; at 50.0 µM 39.9%

CCCN=Cc1cc(Cc2ccc(O)c(C=NCCC)c2)ccc1O
inactive: [12]; at 1.2 µM 64% | [13]; at 1.2 µM 27% | [14]; at 1.2 µM 45% | [2]; at 1.2 µM 57% | [3]; [17] -15% | [3]; [18] -85% | [4]; [17] -41% | [4]; [18] -84% | [5]; at 1.2 µM 64% | [5]; [17] -49% | [5]; [18] -86% | [6]; at 1.2 µM 29% | [7]; at 1.2 µM 60% | [10]; at 1.2 µM 45%
active: [11]; at 1.2 µM 70% | [11]; at 3.7 µM 95% | [11]; at 11.0 µM 98% | [11]; at 33.0 µM 98% | [11]; at 100.0 µM 97% | [12]; at 3.7 µM 97% | [12]; at 11.0 µM 98% | [12]; at 33.0 µM 99% | [12]; at 100.0 µM 99% | [13]; at 3.7 µM 85% | [13]; at 11.0 µM 96% | [13]; at 33.0 µM 98% | [13]; at 100.0 µM 99% | [14]; at 3.7 µM 97% | [14]; at 11.0 µM 99% | [14]; at 33.0 µM 98% | [14]; at 100.0 µM 97% | [15]; at 1.2 µM 70% | [15]; at 3.7 µM 97% | [15]; [17] 93% | [15]; at 11.0 µM 99% | [15]; at 33.0 µM 99% | [15]; [18] 99% | [15]; at 50.0 µM 91% | [15]; at 100.0 µM 98% | [1]; at 1.2 µM 92% | [1]; at 3.7 µM 98% | [1]; [17] 99% | [1]; at 11.0 µM 99% | [1]; at 33.0 µM 98% | [1]; [18] 99% | [1]; at 50.0 µM 91.5% | [1]; at 100.0 µM 98% | [2]; at 3.7 µM 97% | [2]; at 11.0 µM 98% | [2]; at 33.0 µM 99% | [2]; at 100.0 µM 98% | [3]; at 50.0 µM 92.2% | [16]; at 1.2 µM 78% | [16]; at 3.7 µM 97% | [16]; at 11.0 µM 98% | [16]; at 33.0 µM 99% | [16]; at 100.0 µM 98% | [4]; at 50.0 µM 91.4% | [5]; at 3.7 µM 95% | [5]; at 11.0 µM 98% | [5]; at 33.0 µM 98% | [5]; at 50.0 µM 90.8% | [5]; at 100.0 µM 97% | [6]; at 3.7 µM 98% | [6]; at 11.0 µM 99% | [6]; at 33.0 µM 99% | [6]; at 100.0 µM 98% | [7]; at 3.7 µM 96% | [7]; at 11.0 µM 98% | [7]; at 33.0 µM 98% | [7]; at 100.0 µM 96% | [9]; [17] 98% | [9]; [18] 99% | [9]; at 50.0 µM 89.3% | [10]; at 3.7 µM 95% | [10]; at 11.0 µM 98% | [10]; at 33.0 µM 99% | [10]; at 100.0 µM 99%
